This note sets out measurements from PubChem BioAssay (NCI).

This is part of a sample that, as a whole, favours compounds with a hit. Of some 83,000 tested, about 20% had one in any assay.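 Method: cells in 96-well plates; compound added at one concentration; 48 h incubation; percent growth measured; values under 10 scored active.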 Unmarked numbers belong to inactive results. The source made the active and inactive calls.

What all share (test): NCI-60 one-dose screen, 48 h (100 = growth as untreated, 0 = no growth, -100 = all killed)
Details in all cases: 10 µM unless noted

Assay [1] concerns NCI-H23 lung.
The subject of assay [2] is NCI-H226 lung.
Assay [3] relates to NCI-H322M lung.
Assay [4] concerns NCI-H460 lung.
Assay [5] deals with HOP-92 NSCLC.
The subject of assay [6] is NCI-H522 lung.
For assay [7], the system named is A549/ATCC NSCLC.
Assay [8] has as its system 786-0 renal.
Assay [9] relates to COLO 205 colon.
For assay [10], the system named is HOP-62 NSCLC.

`CCOC(=O)CCN(CC(C)C)C(=S)Nc1ccccc1`: the growth was 98.8% in assay [1]; 107% in [2]; 107% in assay [3]; 107% in assay [4]; 110% in assay [5]; 101% in assay [6]. In addition, the growth in [7] and in [8] was 101% throughout.
As for `COc1cc2nc(-c3ccc(Cl)cc3)cc(OCCCN3CCCCC3)c2cc1OC`, the growth is 64.7% in assay [1]; -9.93% (active) in assay [2]; 63.1% in assay [3]; 25.6% in assay [4]; 34.2% in assay [5]; 34% in assay [6]. The values for the growth in [7], in [8] and in assay [9] were 36%, 72.5% and 16.1%, respectively.
As for `CCCCCCCCCCCCCCCC[N+]1(C)CCN(SN2CC[N+](C)(CCCCCCCCCCCCCCCC)CC2)CC1`, the growth in assay [1] is 52.8%; in assay [2], 78.9%; in assay [3], 80.3%; in assay [4], 29.6%; in assay [5], 15.5%; in [6] it was 54.8%. In addition, the growth in assay [7] is 72%; in assay [8], 30.3%; in [9], 61%.
Consider `O=C(Cc1ccccc1)NNc1nc(Cl)nc(N2CCN(C(c3ccccc3)c3ccccc3)CC2)n1`, for which the growth was 83% in assay [1]; 94.2% in assay [2]; 89.7% in assay [3]; 102% in [4]; 74.3% in [5]; -26.6% (active) in [6]. Further, the growth was 98.5% in assay [7], 95.4% in [8] and 98.6% in assay [9].
Consider `O=C(/C=C(/C=C/c1coc2ccccc12)OB(F)F)/C=C/c1coc2ccccc12`, for which the growth is 93.9% in [1]; 105% in assay [2]; 103% in assay [3]; 87.7% in [4]; 91% in assay [5]; 90.6% in [6]. The growth is 91.6% in [7], 102% in [8] and 95.9% in assay [9].
As to `COc1ccc(-c2nc([C@@H](C)Sc3nc(N)cc(N)n3)c(C)s2)cc1OCCN1CCOCC1`, the growth in assay [1] was 103%; in [2] it was 95.7%; in assay [3], 109%; in assay [4] it was 110%; in assay [5], 95.3%; in assay [6], 87%. The growth was 96.2% in assay [7], 104% in assay [8] and 116% in assay [9].
Take `COc1ccc(C(=O)c2cc(C)c(OC)c(C)c2)c(OC)c1N(C(=O)CCl)C(=O)CCl`: the growth is 20.8% in assay [1]; 7.88% (active) in assay [2]; 36.2% in [3]; 1.32% (active) in assay [4]; 7.45% (active) in [5]; 6.33% (active) in [6]. For the same compound, the growth is 13.4% in [7], 13.2% in assay [8] and -39.4% (active) in assay [9].
With `COc1cccc(-c2nc3occn3c2-c2ccnc(NCCCNS(=O)(=O)c3ccc(C(F)(F)F)cc3)n2)c1`, the growth in assay [1] was 99.3%; in assay [2], 80.5%; in assay [3], 99.4%; in assay [4], 89.8%; in assay [5], 104%; in assay [6], 86.9%. Further, the growth was 89.7% in assay [7], 86.8% in assay [8] and 70% in assay [9].
Take `Cc1c(C(=O)NCCC(=O)NO)sc2ncnc(Nc3ccc(NC(=O)Nc4cccc(C(F)(F)F)c4)cc3)c12`: the growth was 100% in assay [1]; 97.9% in assay [2]; 104% in [3]; 99.4% in [4]; 115% in assay [5]; 94.4% in [6]. The results for the growth in assay [7], in assay [8] and in assay [9] were 104%, 116% and 113%, respectively.
On to `CC(=O)O[C@@H]1C2CCC3C(CC[C@@]4(C)C3CC[C@@H]4C(C)N(C)C)[C@@]2(C)CC[C@@H]1NC(=O)C=C(C)C` (stereo partly drawn), for which the growth in [1] was 33.9%; in assay [2], 64.7%; in assay [3] it was 13.1%; in [4], -48.6% (active); in [5], 24.4%; in [6], 65.7%. In addition, the growth in assay [7] was 32.3%; in assay [9], -82.8% (active).
In the case of `O=C1Nc2cc(Cl)ccc2/C1=C\c1c(-c2ccc(F)cc2)nc2ccccn12`, the growth was -20.4% (active) in assay [1]; 7.11% (active) in [2]; 39.5% in [3]; 0.0437% (active) in assay [4]; 69.8% in assay [5]; -51.5% (active) in assay [6]. The growth in assay [7] was 33.5%; in [8] it was 7.55% (active); in [9], -33.1% (active).
On to `CCOC(=O)c1ccc2c(c1)ncn2-c1ccc(NC(=O)Nc2cccc(C)c2)cc1`, for which the growth in assay [1] is 78.5%; in [2], 93.8%; in [3], 87.9%; in assay [4] it was 102%; in assay [5], 117%; in [6], 61.3%. The growth is 103% in assay [7], 79.2% in assay [8] and 74.3% in assay [9].
As for `Cn1ccnc1C(=O)/C=C/c1ccc(CC(=O)Nc2ccc(Cl)cc2)cc1`, the growth in [1] is 19.2%; in assay [2], 76.7%; in assay [3], 6.08% (active); in [4], -27.6% (active); in assay [5], 72%; in assay [6], 6.86% (active). The growth in [7] was 6% (active); in [8], 11.3%; in assay [9], 7.39% (active).
With `O=C1/C=C/[C@@H](O)[C@@H]2C[C@@H](O)C[C@H]2/C=C/CCC[C@H](CCc2ccc3ncccc3c2)O1`, the growth in assay [1] was -32.5% (active); in [2] it was -28.7% (active); in assay [3], 17.6%; in assay [4], 15%; in assay [5] it was 30.2%; in assay [6], -53.4% (active). Further, the growth in [7] is 19.2%; in assay [8], -50.2% (active); in [9], -98.4% (active).
As for `C#CCNC(=O)[C@]1(C)CC[C@]2(C)CC[C@@H]3C(=CC[C@H]4[C@@]3(C)CC[C@H]3C(C)(C)C(=O)CC[C@]43C)[C@@H]2C1`, the growth was 91% in [1]; 98.7% in [2]; 90.9% in assay [3]; 97.6% in assay [4]; 99.9% in assay [5]; 79.8% in assay [6]. Also, the growth in [7] is 91.6%; in assay [8] it was 89.8%; in [9], 101%.
In the case of `Cc1cccc(-c2cn3ccnc3c(-c3ccc4ncn(Cc5ccccc5)c4c3)n2)c1`, the growth in [1] was 90.9%; in assay [3], 101%; in [10], 90.3%; in assay [4], 89.9%; in assay [5], 71.3%; in [6] it was 71.6%. Further, the growth in assay [7] is 85.1%; in assay [8] it was 78.6%.
Take `Cn1c(N2NC(=O)C(N=Nc3ccc(S(N)(=O)=O)cc3)C2=O)nc(-c2ccco2)c(C#N)c1=O` (stereo not drawn): the growth in assay [1] was 70%; in assay [2], 94.9%; in assay [3] it was 107%; in assay [4], 103%; in assay [5], 32.3%; in assay [6] it was -40.5% (active). Further, the growth in assay [7] is 109%; in [8], 100%; in assay [9], 77.1%.
`CC(C)(C)[Si](C)(C)OC1[C@@H](O[Si](C)(C)C(C)(C)C)[C@@H](CNC(=O)NC(=O)CCl)O[C@H]1n1cnc2c(NC(=O)Nc3ccccc3)ncnc21` (stereo partly drawn): the growth in assay [1] was -93.3% (active); in assay [2], -93.8% (active); in assay [3], 120%; in assay [4] it was 11.9%; in [5] it was -74% (active); in [6], -61.9% (active). The growth in assay [7] was 1.49% (active); in assay [8], -93.8% (active); in assay [9], -18.3% (active).
As for `C=C(CBr)[C@@H]1CC[C@]2(COC(C)=O)CC[C@]3(C)[C@H](CC[C@@H]4[C@@]5(C)CCCNC(C)(C)[C@@H]5CC[C@]43C)[C@@H]12`, the growth in assay [1] is 37.7%; in [2], 76.9%; in assay [3], 83.1%; in assay [4], 17%; in assay [5] it was 39.3%; in assay [6], 31.1%. Besides, the growth in [7] was 34.4%; in assay [8], 45.7%; in assay [9], 48.1%.
As to `COc1ccc2c(c1)oc1c(C)c3c(c(C)c12)C(=O)N(CCN1CCOCC1)C3=O`, the growth in [1] is 101%; in [2], 96.4%; in [3] it was 90.9%; in assay [4], 101%; in assay [5] it was 106%; in assay [6] it was 29.8%. Besides, the growth was 90.8% in assay [7] and 102% in [8].
Turning to `Nc1n[nH]c2cccc(C#Cc3cccc(C(=O)Nc4cccc(C(F)(F)F)c4)c3)c12`, the growth in assay [1] is 54%; in assay [2] it was 63.2%; in [3], 86.4%; in assay [4], 74.7%; in assay [5], 58.6%; in assay [6], 60.9%. Besides, the growth in [7] is 77.8%; in assay [8] it was 90.6%; in [9], 49.8%.
Consider `CCN(CC)CCOc1ccc(NC(=O)C(C(C)C)N2C(=O)/C(=C/c3ccc(Br)cc3)SC2=S)cc1` (stereo not drawn), for which the growth in assay [1] was 94.6%; in assay [2] it was 90%; in assay [3], 99.8%; in assay [4], 16.2%; in [5], 78.8%; in assay [6], 96.3%. For the same compound, the values for the growth in assay [7] and in [9] were 16.6% and 92.1%, respectively.
In the case of `CN(C)c1ccc(Nc2c3ccccc3nc3cc(NC(=O)CCN4CCCC4)ccc23)cc1`, the growth in [1] was -42.5% (active); in assay [2] it was -1.19% (active); in [3], -14.6% (active); in [4], -65.5% (active); in assay [5] it was -9.52% (active); in assay [7] it was -33.5% (active). Besides, the growth in [8] is -54% (active).
In the case of `O=S(=O)(NCCCNc1nccc(-c2c(-c3cccc(O)c3)nc3occn23)n1)c1ccc(Cl)cc1`, the growth in [1] was 94.6%; in [2] it was 108%; in assay [3] it was 103%; in assay [4], 92.5%; in [5], 96.6%; in assay [6], 87.6%. Further, the growth is 90.5% in assay [7], 102% in [8] and 27.7% in assay [9].
As to `O=C(c1ccccc1)N1N=C(c2ccc(-n3ccc(C(F)(F)F)n3)c(F)c2)CC1c1ccc[nH]1` (stereo not drawn), the growth was 104% in [1]; 108% in [2]; 98.7% in [3]; 102% in assay [4]; 141% in [5]; 89.9% in assay [6]. Besides, the growth is 99.9% in [7] and 97.1% in assay [8].
Regarding `O=C1c2ccc3c4c(ccc(c24)C(=O)N1CCCNCc1ccccc1F)C(=O)N(CCCNCc1ccccc1F)C3=O`, the growth was -53% (active) in assay [1]; -51.9% (active) in [2]; -83.5% (active) in assay [3]; -55.2% (active) in assay [4]; -14.2% (active) in [5]; -92.5% (active) in [6]. Besides, the growth is -91.2% (active) in assay [7], -40.1% (active) in assay [8] and -46% (active) in [9].
Regarding `COC(=O)N[C@H]1CCc2c(Cl)c(OC)c(OC)c(OC)c2-c2ccc(SC)c(=O)cc21`, the growth in assay [1] was 34%; in [2], 22.7%; in assay [3] it was 35.4%; in assay [4], -11.4% (active); in assay [5], 1.96% (active); in assay [6], 21.7%. The growth in [7] is 19.8%; in [8], 7.29% (active); in [9], -24.3% (active).
For `Cc1cc2nc3c4cc(C=O)ccc4n(CCN(C)C)c3nc2cc1C`, the growth in [1] is 17.4%; in assay [2], -3.6% (active); in [3], 21%; in assay [4], 0.703% (active); in [5] it was 27%; in assay [6], -9.47% (active). Also, the growth in assay [7] is 6.3% (active); in [8], 27.5%; in assay [9] it was -15.9% (active).
Take `CCSCC1CC(O)(c2ccccc2)CC(c2ccc(F)cc2)O1` (stereo not drawn): the growth in assay [1] was 26.6%; in assay [2], 24.6%; in [3] it was 45.4%; in [4], -30.9% (active); in assay [5], -9.6% (active); in [6], 53.9%. The growth in [7] was 20.7%; in assay [8], -23.7% (active); in [9] it was -94.8% (active).
